Test [1] can be described thus: Nuclear factor erythroid 2-related factor 2/antioxidant responsive element (Nrf2/ARE) small molecule agonists: qHTS cell viability counter screen in human keratinocytes (AID 1919968; active = well fitted curve in the direction sought with a large enough effect in the repeat runs; an effect the other way counts as inactive or inconclusive; also: nearly all actives have a fitted effect of over 55% in size). Summed up:
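CellTiter-Fluor fluorescence, read 1 h after reagent, gave viability in the same wells as the ARE-luciferase assay. KeratinoSens cells (1,500/well) had 23 h compound exposure at 37 C/5% CO2 following 5 h plating.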

The nature of test [2]: Nuclear factor erythroid 2-related factor 2/antioxidant responsive element (Nrf2/ARE) small molecule agonists: luciferase reporter gene qHTS assay in human keratinocytes (AID 1919969). Also: nearly all actives have a fitted effect of over 35% in size. Also: potency is read from the fitted curve at half-maximal effect. A general note: Reporter assays use an easily measured gene product as a stand-in for the process of interest.
Test [3] addresses Gonadotropin-releasing hormone receptor (Homo sapiens) (UniProt P30968). The experiment in a line: Human gonadotropin-releasing hormone receptor (GnRHR) small molecule agonists, calcium flux assay in GnRHR-HEK293 cells (AID 1920063). Also: nearly all actives have a fitted effect of over 35% in size. Summed up: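 Agonist mode: compounds at 15 concentrations, in triplicate, went onto calcium dye-loaded GnRHR-HEK293 cells. Intracellular calcium was then followed as 480/540 nm fluorescence at 1 s intervals over 3 min.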

The target in test [4] is KiSS-1 receptor (Homo sapiens) (UniProt Q969F8). In words: Human kisspeptin (KISS1R) small molecule agonists, calcium flux assay in KISS1R-HEK293 cells (AID 1920064; active = well fitted curve in the direction sought with a large enough effect in the repeat runs; an effect the other way counts as inactive or inconclusive). Put shortly: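 Agonist mode: intracellular calcium rise tracked at 1 s intervals over 3 min (480/540 nm) immediately after compound addition to dye-loaded KISS1R-HEK293 stable cells. Each compound tested at 15 concentrations in triplicate.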
A general note: Calcium assays in cells follow changes in intracellular calcium, usually with a dye or a luminescent sensor.

The nature of test [5]: G protein-coupled receptor (GPCR) small molecule agonists, calcium flux assay: HEK293 wild type cell line counter screen (AID 1920065). Put shortly:
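Calcium flux counter screen: compound added in agonist mode at 15 concentrations in triplicate to dye-loaded parental HEK293 cells. Fluorescence (480/540) read kinetically for 3 min; ATP served as positive control.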

Test [6] can be described thus: p53 small molecule agonists, cell-based qHTS assay with human liver microsomes: qHTS cell viability counter screen (AID 1963579). Also: nearly all actives have a fitted effect of over 45% in size. Put shortly:
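p53RE-bla cells (4,000/well) were pre-incubated 5 h at 37 C, then given compounds in DMSO plus human liver microsomes (0.5 mg/mL final) and NADPH (0.5 mg/mL final) for 16 h at 37 C. Viability was read by CellTiter-Glo luminescence.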
In general terms: In qHTS, concentration-response curves come from the screen itself.

Test [7] is described as follows: p53 small molecule agonists, cell-based qHTS assay with rat liver microsomes: qHTS cell viability counter screen (AID 1963580). Also: nearly all actives have a fitted effect of over 45% in size. Put shortly: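 Rat liver microsome (0.5 mg/mL final) and NADPH (0.5 mg/mL final) co-incubation with compounds for 16 h at 37 C on HCT-116 p53RE-bla cells; cytotoxicity taken from intracellular ATP luminescence.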
A short description of test [8]: p53 small molecule agonists, cell-based qHTS assay: qHTS cell viability counter screen (AID 1963581). Also: nearly all actives have a fitted effect of over 45% in size. Put shortly:
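Counter screen read by CellTiter-Glo luminescence (ATP content, 30 min at room temperature), run in the same wells as the beta-lactamase reporter read. HCT-116 p53RE-bla cells saw compounds for 16 h at 37 C.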

Test [9] deals with 5-hydroxytryptamine receptor 2A (Homo sapiens) (UniProt P28223). The experiment in a line: 5-hydroxytryptamine receptor 2A (HTR2A) small molecule antagonists, cell-based qHTS assay (AID 1963586). Also: nearly all actives have a fitted effect of over 45% in size. Summed up:
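CHO cells stably expressing human HTR2A were plated for 18 h at 37 C, then loaded with calcium dye for 1 h. Compounds were preincubated 5 min at room temperature before DOI (4 nM solution) was added. Kinetic fluorescence was read for 3 min.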

The target is the same in test [10]. The experiment in a line: 5-hydroxytryptamine receptor 2A (HTR2A) small molecule agonists, cell-based qHTS assay (AID 1963587). Also: nearly all actives have a fitted effect of over 30% in size. Put shortly: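 Kinetic calcium-flux fluorescence (2 min, 1 sec intervals) after compound addition in agonist mode. HTR2A-CHO cells were cultured 18 h, then dye-loaded 1 h at 37 C.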
For test [11], the target named is Muscarinic acetylcholine receptor M1 (Homo sapiens) (UniProt P11229). In words: Cholinergic receptor muscarinic 1 (CHRM1) small molecule antagonists, cell-based qHTS assay (AID 1963588). Also: nearly all actives have a fitted effect of over 40% in size. Put shortly:
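Compounds were tested at 15 concentrations in three independent runs. Dye-loaded CHRM1-CHO cells were exposed 5 min at room temperature before stimulation by acetylcholine added at 50nM. Intracellular calcium was read kinetically on FDSS for 3 min.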

Test [12] shares this target. In words: Cholinergic receptor muscarinic 1 (CHRM1) small molecule agonists, cell-based qHTS assay (AID 1963589). Also: nearly all actives have a fitted effect of over 35% in size. Summed up: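 Agonist-mode calcium-flux screen: compounds at 15 concentrations, three independent runs, were pin-transferred onto dye-loaded human CHRM1-CHO cells. Fluorescence was then recorded kinetically every second over minutes.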
The nature of test [13]: cAMP Responsive Elements (CRE) small molecule agonists, cell-based qHTS assay (AID 1963590). Put shortly:
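Agonist mode: compound added to CRE-bla HEK 293T cells (2,000/well, 18 h after plating) for 3 h at 37 C/5% CO2. Reporter activity detected via FRET beta-lactamase substrate, 2 h room-temperature loading.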

Test [14] concerns the target Beta-2 adrenergic receptor (Homo sapiens) (UniProt P07550). In words: Adrenergic beta2 receptor (ADRB2) small molecule antagonists, cell-based qHTS assay (AID 1963592). Also: series mostly up to about 92 µM; nearly all actives have a fitted effect of over 50% in size. Put shortly: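 Assay format: CHO-ADRB2 cells, 18-20hr seeding at 37C/5% CO2, then compound plus 1nM isoproterenol agonist mix for 0.5hr RT. Homogeneous time-resolved fluorescence cAMP detection after 1hr, expressed as 665/615 nm ratio.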

Test [15] shares this target. In words: Adrenergic beta2 receptor (ADRB2) small molecule agonists, cell-based qHTS assay (AID 1963593).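 Also: CHO cells stably overexpressing human ADRB2.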 Summed up:
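CHO cells stably over-expressing ADRB2 were plated overnight at 37C, then dosed with compounds plus a stimulation mix containing 100uM IBMX and 25uM Ro-20-1724 for 0.5hr at room temperature. cAMP was measured by HTRF competition, 1hr.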

Test [16] deals with D(2) dopamine receptor (Homo sapiens) (UniProt P14416). In words: Dopamine D2 receptor (DRD2) small molecule agonists, cell-based qHTS assay (AID 1963594). Also: nearly all actives have a fitted effect of over 35% in size. Put shortly:
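cAMP accumulation in DRD2-HEK293 cells measured by HTRF after 1 h detection; compounds added 10 min before NKH477 (200nM […]) forskolin-analogue stimulation, 30 min at room temperature, with Ro20-1724 present at 0.1 mM final.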

Test [17] shares this target. In words: Dopamine D2 receptor (DRD2) small molecule antagonists, cell-based qHTS assay (AID 1963595; active = well fitted inhibition curve with a large enough effect in the signal ratio in the repeat runs, with a control signal flat; the % refers to the signal ratio). Summed up: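 DRD2-HEK293; 0.1 mM Ro20-1724; cpd 10 min RT; NKH477 200 nM + quinpirole 12 nM, 30 min RT; HTRF cAMP (cAMP-d2/anti-cAMP cryptate), 665/620 nm ratio after 1 h.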
Test [18] can be described thus: cAMP Responsive Elements (CRE) small molecule antagonists, cell-based qHTS assay (AID 1963591; active = well fitted inhibition curve with a large enough effect in the signal ratio in the repeat runs, not every such curve was filed as active; the % refers to the signal ratio). Summed up:
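Antagonist mode: compounds are added alongside the adenylyl cyclase activator NKH477 (0.25 uM final) to CRE-bla HEK293T cells for 3 h. LiveBLAzer FRET substrate, 2 h at room temperature, reports bla expression.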

Structures are written as SMILES. Where “and” joins values, the source holds several entries; their conditions need not be identical. Equal values may be shown once. Records with an inconclusive call do not appear. Calls of active or inactive are those of the source. Unless noted, calls follow the shape of the full dose curve.

Sequence of D(2) dopamine receptor (Homo sapiens) (P14416 whole entry, looked up): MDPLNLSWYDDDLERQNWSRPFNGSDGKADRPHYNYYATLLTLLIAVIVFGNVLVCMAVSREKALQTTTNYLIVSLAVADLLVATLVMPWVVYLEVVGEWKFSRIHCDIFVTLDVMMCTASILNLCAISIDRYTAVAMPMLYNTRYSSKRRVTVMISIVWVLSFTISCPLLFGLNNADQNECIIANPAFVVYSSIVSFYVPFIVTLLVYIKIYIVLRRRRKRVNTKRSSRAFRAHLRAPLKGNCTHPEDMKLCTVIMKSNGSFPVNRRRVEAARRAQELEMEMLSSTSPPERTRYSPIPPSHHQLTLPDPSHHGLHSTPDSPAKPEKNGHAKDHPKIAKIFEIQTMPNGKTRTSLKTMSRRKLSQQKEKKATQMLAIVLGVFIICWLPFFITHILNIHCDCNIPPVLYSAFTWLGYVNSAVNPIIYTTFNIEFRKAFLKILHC
Sequence of Muscarinic acetylcholine receptor M1 (Homo sapiens) (P11229 whole entry, looked up): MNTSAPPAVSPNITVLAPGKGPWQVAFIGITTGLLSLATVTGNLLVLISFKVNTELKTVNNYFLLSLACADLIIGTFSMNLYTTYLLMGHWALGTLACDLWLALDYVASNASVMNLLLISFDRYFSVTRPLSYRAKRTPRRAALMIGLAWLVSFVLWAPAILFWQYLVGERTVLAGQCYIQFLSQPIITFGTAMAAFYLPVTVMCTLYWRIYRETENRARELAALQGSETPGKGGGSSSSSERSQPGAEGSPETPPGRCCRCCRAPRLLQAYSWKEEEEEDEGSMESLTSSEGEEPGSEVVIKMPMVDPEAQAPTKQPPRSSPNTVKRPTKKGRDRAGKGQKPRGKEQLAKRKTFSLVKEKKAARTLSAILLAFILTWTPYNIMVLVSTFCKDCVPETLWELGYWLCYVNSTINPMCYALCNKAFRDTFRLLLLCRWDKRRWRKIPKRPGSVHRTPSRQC
Sequence of Gonadotropin-releasing hormone receptor (Homo sapiens) (P30968 whole entry, looked up): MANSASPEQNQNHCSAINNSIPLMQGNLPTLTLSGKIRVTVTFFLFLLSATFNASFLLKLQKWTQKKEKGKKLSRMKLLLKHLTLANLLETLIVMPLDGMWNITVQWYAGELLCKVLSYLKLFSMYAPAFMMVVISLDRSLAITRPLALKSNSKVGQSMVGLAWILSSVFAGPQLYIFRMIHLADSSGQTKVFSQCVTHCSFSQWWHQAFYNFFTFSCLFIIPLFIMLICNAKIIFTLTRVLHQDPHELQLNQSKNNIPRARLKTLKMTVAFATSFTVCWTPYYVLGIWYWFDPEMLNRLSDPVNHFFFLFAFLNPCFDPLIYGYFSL
Sequence of 5-hydroxytryptamine receptor 2A (Homo sapiens) (P28223 whole entry, looked up): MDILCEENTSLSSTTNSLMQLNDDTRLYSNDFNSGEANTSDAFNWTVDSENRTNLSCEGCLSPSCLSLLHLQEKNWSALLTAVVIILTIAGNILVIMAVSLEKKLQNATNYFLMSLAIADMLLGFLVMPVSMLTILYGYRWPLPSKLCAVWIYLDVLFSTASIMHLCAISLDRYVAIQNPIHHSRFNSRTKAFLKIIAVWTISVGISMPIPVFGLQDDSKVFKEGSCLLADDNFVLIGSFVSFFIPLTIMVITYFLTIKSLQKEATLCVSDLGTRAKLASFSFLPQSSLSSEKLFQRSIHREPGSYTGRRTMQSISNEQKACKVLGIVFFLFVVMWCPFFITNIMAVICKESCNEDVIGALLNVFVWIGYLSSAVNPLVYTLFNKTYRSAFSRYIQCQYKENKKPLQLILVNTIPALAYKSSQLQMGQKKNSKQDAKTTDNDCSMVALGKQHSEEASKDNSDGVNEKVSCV
Sequence of Beta-2 adrenergic receptor (Homo sapiens) (P07550 whole entry, looked up): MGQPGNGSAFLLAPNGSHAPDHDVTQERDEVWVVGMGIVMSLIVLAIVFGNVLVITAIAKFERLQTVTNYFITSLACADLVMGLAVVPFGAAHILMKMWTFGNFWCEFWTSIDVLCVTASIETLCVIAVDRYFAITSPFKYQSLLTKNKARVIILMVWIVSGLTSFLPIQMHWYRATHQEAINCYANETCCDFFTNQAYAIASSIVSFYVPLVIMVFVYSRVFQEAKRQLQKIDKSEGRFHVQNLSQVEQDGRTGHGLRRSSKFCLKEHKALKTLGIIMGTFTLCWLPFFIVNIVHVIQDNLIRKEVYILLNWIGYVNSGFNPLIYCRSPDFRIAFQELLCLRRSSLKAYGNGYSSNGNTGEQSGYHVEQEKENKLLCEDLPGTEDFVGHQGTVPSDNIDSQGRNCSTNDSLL
Sequence of KiSS-1 receptor (Homo sapiens) (Q969F8 whole entry, looked up): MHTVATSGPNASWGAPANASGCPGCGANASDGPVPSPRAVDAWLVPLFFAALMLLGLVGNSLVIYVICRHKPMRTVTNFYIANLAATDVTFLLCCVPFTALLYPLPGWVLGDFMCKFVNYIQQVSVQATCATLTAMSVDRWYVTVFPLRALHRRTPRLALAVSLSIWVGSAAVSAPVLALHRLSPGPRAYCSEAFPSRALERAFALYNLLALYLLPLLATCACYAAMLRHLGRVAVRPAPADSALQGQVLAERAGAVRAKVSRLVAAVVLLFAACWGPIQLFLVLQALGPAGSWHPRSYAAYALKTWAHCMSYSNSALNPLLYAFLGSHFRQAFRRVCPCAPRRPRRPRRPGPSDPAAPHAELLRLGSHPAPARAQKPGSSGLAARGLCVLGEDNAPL

Turning to `CCCCC(C=O)CC` (configuration not stated), the Potency entry in test [1], in test [2], in test [3], in test [4], in test [5] and in test [6] was “inactive” each time. In addition, the Potency entry in [7], in test [8], in test [9], in test [10], in test [11] and in test [12] was “inactive” in each case. The Potency entry in [13], in [14], in test [15], in test [16] and in [17] was “inactive” throughout.
With `OC1C(O)C(O)C(O)C(O)C1O` (configuration not stated), the Potency result in test [1], in [2], in test [3], in test [4], in test [5] and in [6] was “inactive” in each case. Besides, the Potency entry in [7], in test [8], in test [9], in test [10], in test [11] and in [12] was “inactive” each time. Also, the Potency entry in test [13], in test [18], in [14], in test [15], in test [16] and in [17] was “inactive” each time.
As to `c1ccc2[nH]c(-c3cscn3)nc2c1`, the Potency entry in test [1], in test [3], in test [4], in test [5], in test [6] and in test [7] was “inactive” in each case. For the same compound, the Potency entry in test [8], in test [13], in [18], in [15] and in test [16] was “inactive” throughout. The Potency in [2] is 27.3 µM (active) and 6.68 µM (active).
`CC(=O)OCC(COC(C)=O)OC(C)=O`: the Potency entry in test [1], in test [2], in test [3], in test [4], in [5] and in test [6] was “inactive” each time. The Potency entry in test [7], in test [8], in [18], in [14], in test [15] and in [17] was “inactive” in each case.
Turning to `CCCCC(CC)C(=O)O` (configuration not stated), the Potency result in [1], in [2], in test [3], in test [4], in test [5] and in test [6] was “inactive” in each case. The Potency entry in test [7], in [8], in [9], in test [10], in test [11] and in [12] was “inactive” throughout. The Potency entry in test [13], in test [18], in [14], in [15], in test [16] and in [17] was “inactive” throughout.
`C1CCCNCC1`: the Potency result in test [1], in test [2], in test [3], in test [4], in [5] and in test [6] was “inactive” in each case. Also, the Potency result in test [7], in test [8], in test [9], in test [10], in test [13] and in test [18] was “inactive” in each case. In addition, the Potency entry in test [14], in [15], in test [16] and in [17] was “inactive” each time.
On to `CCO[Si](CCC#N)(OCC)OCC`, for which the Potency result in test [1], in [2], in [3], in [4], in [5] and in test [6] was “inactive” in each case. For the same compound, the Potency result in test [7], in test [8], in test [9], in test [10], in test [11] and in [12] was “inactive” throughout. Moreover, the Potency result in test [13], in test [18], in test [14], in test [16] and in test [17] was “inactive” in each case.
`CCCCCC1=CCCC1=O`: the Potency entry in [1], in [2], in test [3], in [4], in test [5] and in [6] was “inactive” each time. The Potency entry in test [7], in [8], in test [10], in test [11], in test [12] and in [13] was “inactive” each time. The Potency entry in test [18], in [14], in test [15], in test [16] and in [17] was “inactive” throughout.

(Values after PubChem BioAssay (Tox21).)
